# Results filed as inconclusive are left out. Entries that show only a call come without a potency. Calls of active or inactive are those of the source. Unless noted, the call rests on the fitted dose curve; in most records, active means well fitted curve in the direction sought with a large enough effect; inconclusive means small, poorly fitted or top-dose-only effect, or another doubt; inactive means no such curve, though single readings can be large; an effect the other way counts as inactive or inconclusive.
# Key:
# [1] = qHTS assay for measurement of the activity of small molecule inhibitors on Zika virus induced Caspase-3 activity in human astrocytoma cells (AID 1224859); further: potency means the concentration at half of the fitted maximal effect
# How it was run: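 In SNB-19 cells plated at 250 cells/well and grown 16-20 h, compounds were applied 1 h before ZIKV (2 FFU/cell). Six hours later caspase-3/7 luminescence was recorded.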
# [2] = qHTS assay to identify small molecule inhibitors of chordoma cells - UCH-2 (AID 1259356); further: series mostly up to about 46 µM
# [3] = NS1 protein of Zika virus - qHTS assay to identify small molecule inhibitors in human HEK 293 cells (AID 1347053); further: series mostly up to about 46 µM; nearly all actives have a fitted effect of over 55% in size
# How it was run: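 Compound-treated (1 h pre-infection) HEK 293 cells infected with ZIKV MR766, MOI = 0.5; after 24 h at 37 C, NS1 read by TR-FRET; data normalized to uninfected and infected controls.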
# [4] = qHTS of pediatric cancer cell lines to identify multiple opportunities for drug repurposing: Primary screen for TC32 cells (AID 1347089); further: nearly all actives have a fitted effect of over 60% in size; further: potency means the concentration at half of the fitted maximal effect
# How it was run: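 qHTS, TC32, 48 h drug treatment, CellTiter-Glo luminescence as a proxy for metabolically active cells; primary top concentration 46 µM (MIPE 11-pt, NPC 8-pt); confirmatory 11-pt.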
# [5] = qHTS of pediatric cancer cell lines to identify multiple opportunities for drug repurposing: Primary screen for DAOY cells (AID 1347090); further: nearly all actives have a fitted effect of over 55% in size; further: potency means the concentration at half of the fitted maximal effect
# How it was run: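 Eight- or eleven-point concentration series, 48 h treatment at 37 degrees C in growth media; readout CellTiter-Glo luminescence. Potency and efficacy were taken from the concentration-response curves.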
# [6] = P-glycoprotein substrates identified in KB-3-1 adenocarcinoma cell line, qHTS therapeutic library screen (AID 1346986); further: nearly all actives have a fitted effect of over 60% in size
# How it was run: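 Using luminescence to quantify ATP, parental and P-gp-overexpressing KB cells were compared after 72 h compound titration. KB-8-5-11 was also run with the P-gp inhibitor tariquidar.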
# [7] = P-glycoprotein substrates identified in KB-8-5-11 adenocarcinoma cell line, qHTS therapeutic library screen (AID 1346987); further: nearly all actives have a fitted effect of over 65% in size; further: potency means the concentration at half of the fitted maximal effect
# How it was run: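 Human cervical adenocarcinoma KB-8-5-11 cells, selected in colchicine to over-express P-gp and assayed without it, were exposed for 72 h to titrated compounds. An ATP-based luminescent viability signal gave AC50.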
# [8] = qHTS assay to identify small molecule inhibitors of chordoma cells - UCH-1 (AID 1259355); further: nearly all actives have a fitted effect of over 55% in size
# How it was run: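 A 48hr growth-inhibition format: each drug tested at 15 concentrations together with added auranofin, camptothecin, doxorubicin, rubitecan and topotecan, with cell viability quantified as CellTiter-Glo luminescence.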
# [9] = Natriuretic polypeptide receptor (hNpr1) antagonism - Pilot counterscreen GloSensor control cell line (AID 1347045; calls by dose curve; further: potency means the concentration at half of the fitted maximal effect)
# How it was run: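 The SNP-driven cGMP luminescence signal (50 uM, 20 min, room temperature) was measured in GloSensor HEK293 control cells. Compounds were tested as a LOPAC titration series and preincubated for 30-50 min.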
# [10] = target: Atrial natriuretic peptide receptor 1 (Homo sapiens) (UniProt P16066); assay: Natriuretic polypeptide receptor (hNpr1) antagonism - Pilot screen (AID 1347049; calls by dose curve;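 further: HEK293 cells with hNpr1 and GloSensor cGMP luciferase stimulated by 0.1 nM hNppA; agonist-evoked cGMP luminescence read 20 min after hNppA addition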; further: potency means the concentration at half of the fitted maximal effect)
# How it was run: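 Cells expressing receptor plus cGMP biosensor are seeded and incubated overnight at 37C, then loaded with GloSensor reagent (2% final) at room temperature for 2 h. Library compounds go on for 30 min. A pre-read precedes agonist (hNppA, 0.1 nM final) and a 20-min readout.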
# [11] = target: T1, Tyrosine-protein phosphatase non-receptor type substrate 1 (Homo sapiens) + Leukocyte surface antigen CD47 (Homo sapiens) (UniProt P78324+Q08722); assay: CD47-SIRPalpha protein protein interaction - LANCE assay qHTS validation (AID 1347057; active means well fitted curve in the direction sought with a large enough effect in the signal ratio, with a control signal flat, not every such curve was filed as active; the % refers to the signal ratio; further: series mostly up to about 38 µM)
# How it was run: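 Inhibition of soluble CD47/SIRPalpha ectodomain association by titrated compounds, measured as 665/615 nm time-resolved FRET ratio after sequential 30 min room-temperature incubations.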
# [12] = target: T1, Tyrosine-protein phosphatase non-receptor type substrate 1 (Homo sapiens) + Leukocyte surface antigen CD47 (Homo sapiens); assay: CD47-SIRPalpha protein protein interaction - Alpha assay qHTS validation (AID 1347059);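 further: bead proximity luminescence from CD47 binding SIRPalpha after compound preincubation with SIRPalpha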
# How it was run: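 In PBS (pH 7.4) with 0.05% IGEPAL CA-630, compound is preincubated with biotin-Avi-SIRPalpha ectodomain before His-CD47 ectodomain and affinity beads are added. Light-protected room-temperature incubations; AlphaScreen readout.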
# [13] = target: Parathyroid hormone/parathyroid hormone-related peptide receptor (Homo sapiens) (UniProt Q03431); assay: qHTS for PTHR1 Agonists: Optimization Screen against the NCGC LOPAC library (AID 1347079);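 further: GloSensor cAMP luminescence in HEK-293 GP2 cells expressing human PTHR1 with IBMX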
# How it was run: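 Signal increase flags agonism. GP2 cells, derived from HEK-293, express human PTHR1 and a GloSensor cAMP construct.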
# [14] = target: Atrial natriuretic peptide receptor 2 (Homo sapiens) (UniProt P20594); assay: Natriuretic polypeptide receptor (hNpr2) antagonism - Pilot subtype selectivity assay (AID 1347050; calls by dose curve)
# How it was run: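 Read-out: GloSensor luminescence (CCD imager), baseline vs post-stimulation. HEK293 cells expressing hNpr2; compounds pre-incubated 30-50 min at ambient temperature; hNppC 1 nM final, 20 min.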
# [15] = target: T1, Tyrosine-protein phosphatase non-receptor type substrate 1 (Homo sapiens) + Leukocyte surface antigen CD47 (Homo sapiens); assay: CD47-SIRPalpha protein protein interaction - HTRF assay qHTS validation (AID 1347058; active means well fitted curve in the direction sought with a large enough effect in the signal ratio, not every such curve was filed as active; the % refers to the signal ratio; further: series mostly up to about 38 µM)
# How it was run: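 Soluble extracellular domains (6His-CD47, Avi-tag-biotinylated SIRPalpha) in PBS pH 7.4 with 0.05% IGEPAL CA-630. Compounds were preincubated 30 min at RT with CD47 and anti-His-Eu, then SIRPalpha and SAV-XL665 were added. TR-FRET 665/615 ratio.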
# Sequence of Atrial natriuretic peptide receptor 2 (Homo sapiens) (P20594 whole entry, looked up): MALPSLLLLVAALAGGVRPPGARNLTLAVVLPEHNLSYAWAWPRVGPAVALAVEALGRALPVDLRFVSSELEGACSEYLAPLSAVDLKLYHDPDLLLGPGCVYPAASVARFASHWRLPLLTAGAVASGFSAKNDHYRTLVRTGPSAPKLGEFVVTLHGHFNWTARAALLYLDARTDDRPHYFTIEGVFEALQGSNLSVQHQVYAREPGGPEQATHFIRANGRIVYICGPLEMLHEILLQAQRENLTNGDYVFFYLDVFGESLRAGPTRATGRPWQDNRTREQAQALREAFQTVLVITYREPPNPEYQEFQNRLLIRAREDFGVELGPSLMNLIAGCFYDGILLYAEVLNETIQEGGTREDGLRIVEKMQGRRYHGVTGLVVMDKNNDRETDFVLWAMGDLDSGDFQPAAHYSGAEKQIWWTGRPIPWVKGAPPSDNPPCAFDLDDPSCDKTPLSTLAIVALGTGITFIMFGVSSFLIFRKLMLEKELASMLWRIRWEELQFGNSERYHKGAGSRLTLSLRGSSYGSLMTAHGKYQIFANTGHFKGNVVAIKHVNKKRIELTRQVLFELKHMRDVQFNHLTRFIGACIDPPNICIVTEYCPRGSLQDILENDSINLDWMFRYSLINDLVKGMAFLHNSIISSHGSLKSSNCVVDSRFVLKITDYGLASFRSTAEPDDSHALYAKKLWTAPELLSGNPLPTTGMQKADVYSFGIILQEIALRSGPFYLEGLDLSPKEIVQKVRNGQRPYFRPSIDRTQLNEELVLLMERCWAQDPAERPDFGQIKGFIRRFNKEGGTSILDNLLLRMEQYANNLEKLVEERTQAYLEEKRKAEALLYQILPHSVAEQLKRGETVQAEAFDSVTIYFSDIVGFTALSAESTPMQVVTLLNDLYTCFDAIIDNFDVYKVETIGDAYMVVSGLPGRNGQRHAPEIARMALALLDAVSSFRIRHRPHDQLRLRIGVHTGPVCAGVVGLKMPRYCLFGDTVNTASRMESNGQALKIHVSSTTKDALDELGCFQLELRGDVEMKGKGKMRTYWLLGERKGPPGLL
# T1 sequence (P78324 whole entry, looked up, the tested form may be a part): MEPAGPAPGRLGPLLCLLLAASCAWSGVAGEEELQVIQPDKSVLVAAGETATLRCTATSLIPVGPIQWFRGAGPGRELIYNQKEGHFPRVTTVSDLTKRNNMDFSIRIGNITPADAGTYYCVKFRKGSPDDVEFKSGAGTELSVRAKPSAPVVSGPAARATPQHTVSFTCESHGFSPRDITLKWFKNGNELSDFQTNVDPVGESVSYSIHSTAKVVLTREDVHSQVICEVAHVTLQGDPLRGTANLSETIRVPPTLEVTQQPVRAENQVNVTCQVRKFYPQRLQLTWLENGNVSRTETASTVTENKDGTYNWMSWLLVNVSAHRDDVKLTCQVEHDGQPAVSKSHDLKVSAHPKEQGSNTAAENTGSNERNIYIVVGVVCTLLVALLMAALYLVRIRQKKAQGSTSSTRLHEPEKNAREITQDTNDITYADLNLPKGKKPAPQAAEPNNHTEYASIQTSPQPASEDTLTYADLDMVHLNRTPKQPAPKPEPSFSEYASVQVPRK
# T1 sequence (Q08722 whole entry, looked up, the tested form may be a part): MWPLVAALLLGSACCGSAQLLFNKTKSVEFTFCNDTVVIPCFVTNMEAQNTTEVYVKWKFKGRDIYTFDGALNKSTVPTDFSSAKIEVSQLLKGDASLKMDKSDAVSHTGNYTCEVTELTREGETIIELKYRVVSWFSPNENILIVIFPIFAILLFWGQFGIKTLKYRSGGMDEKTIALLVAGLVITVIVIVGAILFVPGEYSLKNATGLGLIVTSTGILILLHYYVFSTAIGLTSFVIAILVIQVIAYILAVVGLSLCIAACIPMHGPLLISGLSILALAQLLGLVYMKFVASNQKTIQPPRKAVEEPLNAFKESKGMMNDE
# Sequence of Atrial natriuretic peptide receptor 1 (Homo sapiens) (P16066 whole entry, looked up): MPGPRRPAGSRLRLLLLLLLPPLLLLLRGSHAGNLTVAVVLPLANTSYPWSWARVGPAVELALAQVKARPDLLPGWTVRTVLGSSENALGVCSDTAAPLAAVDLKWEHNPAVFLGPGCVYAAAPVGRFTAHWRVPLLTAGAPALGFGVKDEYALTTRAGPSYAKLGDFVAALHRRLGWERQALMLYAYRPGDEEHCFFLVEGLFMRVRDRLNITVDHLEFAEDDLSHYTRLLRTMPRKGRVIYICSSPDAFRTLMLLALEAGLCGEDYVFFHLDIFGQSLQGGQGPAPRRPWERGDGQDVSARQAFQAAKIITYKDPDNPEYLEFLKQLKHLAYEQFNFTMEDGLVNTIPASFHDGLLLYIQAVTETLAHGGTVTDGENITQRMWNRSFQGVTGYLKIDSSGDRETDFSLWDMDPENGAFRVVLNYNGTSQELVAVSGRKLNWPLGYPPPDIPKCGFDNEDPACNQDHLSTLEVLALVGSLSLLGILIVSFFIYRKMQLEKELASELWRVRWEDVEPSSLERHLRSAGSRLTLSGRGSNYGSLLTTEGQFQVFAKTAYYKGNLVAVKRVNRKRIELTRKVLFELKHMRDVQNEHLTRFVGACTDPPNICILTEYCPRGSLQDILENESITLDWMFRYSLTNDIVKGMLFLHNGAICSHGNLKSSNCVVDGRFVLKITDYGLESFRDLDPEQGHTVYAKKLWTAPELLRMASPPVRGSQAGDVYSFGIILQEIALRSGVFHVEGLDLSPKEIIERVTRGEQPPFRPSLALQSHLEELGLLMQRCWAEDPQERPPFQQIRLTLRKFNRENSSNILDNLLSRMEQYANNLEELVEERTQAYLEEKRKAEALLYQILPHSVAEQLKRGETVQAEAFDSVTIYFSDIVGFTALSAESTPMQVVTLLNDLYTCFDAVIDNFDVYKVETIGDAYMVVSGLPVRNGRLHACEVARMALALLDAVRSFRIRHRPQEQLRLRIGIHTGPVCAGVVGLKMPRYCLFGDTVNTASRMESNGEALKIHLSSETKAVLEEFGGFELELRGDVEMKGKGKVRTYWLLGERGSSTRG
# Sequence of Parathyroid hormone/parathyroid hormone-related peptide receptor (Homo sapiens) (Q03431 whole entry, looked up): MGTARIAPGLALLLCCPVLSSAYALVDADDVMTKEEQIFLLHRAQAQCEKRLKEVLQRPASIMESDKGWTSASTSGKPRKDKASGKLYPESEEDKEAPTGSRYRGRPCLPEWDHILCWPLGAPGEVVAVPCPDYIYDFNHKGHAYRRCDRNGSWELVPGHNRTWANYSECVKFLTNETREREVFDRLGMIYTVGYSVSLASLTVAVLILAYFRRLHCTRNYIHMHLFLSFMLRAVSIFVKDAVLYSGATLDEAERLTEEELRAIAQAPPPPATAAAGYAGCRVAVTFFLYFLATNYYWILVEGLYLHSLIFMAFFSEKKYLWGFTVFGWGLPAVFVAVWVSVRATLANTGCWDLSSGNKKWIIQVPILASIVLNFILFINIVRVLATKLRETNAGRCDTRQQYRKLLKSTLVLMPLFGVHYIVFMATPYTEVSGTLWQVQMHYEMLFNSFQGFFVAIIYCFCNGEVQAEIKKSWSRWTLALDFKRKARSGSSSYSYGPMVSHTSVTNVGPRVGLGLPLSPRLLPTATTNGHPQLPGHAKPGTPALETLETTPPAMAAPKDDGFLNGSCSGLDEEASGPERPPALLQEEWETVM
smiles,measurement,setting,value
CCCSc1ccc2nc(NC(=O)OC)[nH]c2c1,Potency,[1],inactive
same,Potency,[2],inactive
same,Potency,[3],inactive
same,Potency,[4],0.938 µM (active)
same,Potency,[5],1.33 µM (active)
CC(=O)SCC(CC(=O)c1ccc(C)cc1)C(=O)O (centres undefined),Potency,[1],inactive
same,Potency,[6],inactive
same,Potency,[7],inactive
same,Potency,[3],inactive
same,Potency,[4],inactive
same,Potency,[5],inactive
Cc1cc(O)c2ccccc2c1O,Potency,[1],inactive
same,Potency,[8],inactive
same,Potency,[2],inactive
same,Potency,[4],inactive
O=C1CN(/N=C/c2ccc([N+](=O)[O-])o2)C(=O)N1,Potency,[1],inactive
same,Potency,[8],inactive
same,Potency,[2],inactive
same,Potency,[3],inactive
same,Potency,[5],inactive
CN(C)[C@@H]1C(=O)C(C(=O)NCN2CCCC2)=C(O)[C@@]2(O)C(=O)C3=C(O)c4c(O)cccc4[C@@](C)(O)C3C[C@@H]12 (some centres undefined),Potency,[1],inactive
same,Potency,[8],inactive
same,Potency,[2],inactive
same,Potency,[7],inactive
same,Potency,[3],inactive
same,Potency,[4],inactive
same,Potency,[5],inactive
Nc1cc(-c2ccncc2)c[nH]c1=O,Potency,[1],inactive
same,Potency,[8],inactive
same,Potency,[2],inactive
same,Potency,[3],inactive
same,Potency,[4],inactive
same,Potency,[5],inactive
Nc1ccc(C(=O)O)c(O)c1,Potency,[1],inactive
same,Potency,[8],inactive
same,Potency,[2],inactive
same,Potency,[7],inactive
same,Potency,[3],inactive
same,Potency,[4],inactive
same,Potency,[5],inactive
CC(C(=O)O)c1ccc(C(=O)c2ccccc2)s1 (centres undefined),Potency,[1],14.1 µM (active)
same,Potency,[8],inactive
same,Potency,[2],inactive
same,Potency,[7],inactive
same,Potency,[3],inactive
same,Potency,[4],inactive
same,Potency,[5],inactive
Nc1c(CC(=O)O)cccc1C(=O)c1ccc(Br)cc1,Potency,[1],inactive
same,Potency,[8],inactive
same,Potency,[2],inactive
same,Potency,[7],inactive
same,Potency,[3],inactive
same,Potency,[4],inactive
same,Potency,[5],inactive
CCCCCCOc1ccccc1C(N)=O,Potency,[1],inactive
same,Potency,[8],inactive
same,Potency,[2],inactive
same,Potency,[7],18.4 µM (active)
same,Potency,[4],inactive
same,Potency,[5],inactive
CCCCCCCCCCCC(=O)[O][Sn]([CH2]CCC)([CH2]CCC)[O]C(=O)CCCCCCCCCCC,Potency,[1],inactive
same,Potency,[2],inactive
same,Potency,[7],inactive
same,Potency,[3],inactive
same,Potency,[4],inactive
same,Potency,[5],inactive
O=C(O)c1cc(O)c(O)c(O)c1,Potency,[1],inactive
same,Potency,[8],inactive
same,Potency,[2],inactive
same,Potency,[7],inactive
same,Potency,[3],inactive
same,Potency,[4],inactive
same,Potency,[5],inactive
COc1ccc(/C=C/C(=O)Nc2ccccc2C(=O)O)cc1OC,Potency,[1],7.08 µM (active)
same,Potency,[8],inactive
same,Potency,[2],inactive
same,Potency,[7],inactive
same,Potency,[9],1.85 µM (active)
same,Potency,[10],9.53 µM (active)
same,Potency,[3],inactive
same,Potency,[11],inactive
same,Potency,[12],inactive
same,Potency,[13],inactive
CCCOC(=O)c1ccc(O)cc1,Potency,[1],inactive
same,Potency,[8],inactive
same,Potency,[2],inactive
same,Potency,[7],inactive
same,Potency,[3],inactive
same,Potency,[4],inactive
same,Potency,[5],inactive
C#C[C@]1(O)CC[C@H]2[C@@H]3CCc4cc(O)ccc4[C@H]3CC[C@@]21C,Potency,[1],inactive
same,Potency,[2],inactive
same,Potency,[3],inactive
same,Potency,[5],13.3 µM (active)
Cc1c(Nc2ncccc2C(=O)O)cccc1C(F)(F)F,Potency,[1],inactive
same,Potency,[8],inactive
same,Potency,[2],inactive
same,Potency,[4],inactive
same,Potency,[5],inactive
CCC1C(=O)OCC1Cc1cncn1C (centres undefined),Potency,[1],inactive
same,Potency,[8],inactive
same,Potency,[2],inactive
same,Potency,[9],inactive
same,Potency,[10],inactive
same,Potency,[14],inactive
same,Potency,[3],inactive
same,Potency,[11],inactive
same,outcome,[15],inactive
same,Potency,[12],inactive
same,Potency,[13],inactive
same,Potency,[4],inactive
same,Potency,[5],inactive
Cc1ccccc1CNc1ncnc2c1ncn2C1OC(CO)C(O)C1O (centres undefined),Potency,[1],inactive
same,Potency,[8],inactive
same,Potency,[9],inactive
same,Potency,[10],inactive
same,Potency,[14],inactive
Cc1c(C(=O)O)c(O)cc2c1C(=O)c1c(O)c([C@@H]3O[C@H](CO)[C@@H](O)[C@H](O)[C@H]3O)c(O)c(O)c1C2=O,Potency,[1],inactive
same,Potency,[2],inactive
same,Potency,[4],inactive
same,Potency,[5],inactive
c1ccc2sc(SSc3nc4ccccc4s3)nc2c1,Potency,[1],inactive
same,Potency,[8],inactive
same,Potency,[2],inactive
same,Potency,[4],inactive
same,Potency,[5],inactive
C#C[C@]1(O)CC[C@H]2[C@@H]3CCC4=Cc5oncc5CC4(C)[C@H]3CCC21C (some centres undefined),Potency,[1],inactive
COc1cc2c3cc1Oc1cc(ccc1O)C[C@@H]1c4c(cc(OC)c(O)c4Oc4ccc(cc4)C[C@@H]3N(C)CC2)CC[N+]1(C)C,Potency,[1],inactive
same,Potency,[8],inactive
same,Potency,[2],inactive
same,Potency,[7],inactive
same,Potency,[3],inactive
same,Potency,[4],inactive
same,Potency,[5],inactive
CCCCCCCCCCCCCCCC(=O)OC(C)C,Potency,[1],inactive
same,Potency,[8],inactive
same,Potency,[2],inactive
same,Potency,[7],inactive
same,Potency,[3],inactive
same,Potency,[4],inactive
same,Potency,[5],inactive
O=C(/C=C/c1ccccc1)NCCO,Potency,[1],inactive
same,Potency,[8],inactive
same,Potency,[2],inactive
same,Potency,[3],inactive
same,Potency,[4],inactive
same,Potency,[5],inactive
N#C/C(=C\c1ccc(O)c(O)c1)C(=O)NCCCc1ccccc1,Potency,[1],inactive
same,Potency,[6],inactive
same,Potency,[7],inactive
same,Potency,[9],inactive
same,Potency,[10],inactive
same,Potency,[14],inactive
same,Potency,[13],inactive
COc1ccc(-c2cc(=S)ss2)cc1,Potency,[1],inactive
same,Potency,[8],inactive
same,Potency,[2],inactive
same,Potency,[4],inactive
same,Potency,[5],inactive
[O-][n+]1ccccc1SSc1cccc[n+]1[O-],Potency,[1],inactive
same,Potency,[2],inactive
same,Potency,[4],0.325 µM (active)
same,Potency,[5],0.0731 µM (active)
Cc1ccc(C(=O)c2ccc(CC(=O)O)n2C)cc1,Potency,[1],inactive
same,Potency,[8],inactive
same,Potency,[2],inactive
same,Potency,[3],inactive
same,Potency,[4],inactive
same,Potency,[5],inactive
Cc1nc2ccccc2n1Cc1ccc(Cl)cc1,Potency,[1],inactive
same,Potency,[8],inactive
same,Potency,[2],inactive
same,Potency,[3],inactive
same,Potency,[5],5.31 µM (active)
Cc1[nH]cnc1CN1CCc2c(c3ccccc3n2C)C1=O,Potency,[1],inactive
same,Potency,[8],inactive
same,Potency,[2],inactive
same,Potency,[4],inactive
same,Potency,[5],inactive

# — PubChem BioAssay (NCATS)
